Source: PubChem BioAssay
In the library only some 7.3% were active in any assay of this set; here they are far more common.
VP16 counter = inhibits Gal4-VP16 luciferase reporter, ROR gamma counter-screen; Drosophila S2 Gal4-VP16 UAS-luciferase, luminescence, 20 h; Potency, µM (series often up to 53.6 µM), for the others: at the highest dose activity, negative = inhibition, actives largely listed as inhibitors; 3.5% of 310,000 active;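 also: Gal4-VP16 expression switched on by copper sulfate through the metallothionein promoter; nearly all actives have a fitted effect of over 50% in size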
RORgamma inh = inhibitors of mouse ROR gamma transcriptional activity; 5.4% of 310,000 active; Potency, µM (highest dose often 53.6 µM), for inactives: top-dose activity change, negative = inhibition, most hits filed as inhibitors; P51450; AID 2551; Drosophila S2 Gal4-RORgamma UAS-luciferase reporter, 20 h; also: nearly all actives have a fitted effect of over 60% in size
Target sequence (P51450 whole entry, looked up, the tested form may be a part): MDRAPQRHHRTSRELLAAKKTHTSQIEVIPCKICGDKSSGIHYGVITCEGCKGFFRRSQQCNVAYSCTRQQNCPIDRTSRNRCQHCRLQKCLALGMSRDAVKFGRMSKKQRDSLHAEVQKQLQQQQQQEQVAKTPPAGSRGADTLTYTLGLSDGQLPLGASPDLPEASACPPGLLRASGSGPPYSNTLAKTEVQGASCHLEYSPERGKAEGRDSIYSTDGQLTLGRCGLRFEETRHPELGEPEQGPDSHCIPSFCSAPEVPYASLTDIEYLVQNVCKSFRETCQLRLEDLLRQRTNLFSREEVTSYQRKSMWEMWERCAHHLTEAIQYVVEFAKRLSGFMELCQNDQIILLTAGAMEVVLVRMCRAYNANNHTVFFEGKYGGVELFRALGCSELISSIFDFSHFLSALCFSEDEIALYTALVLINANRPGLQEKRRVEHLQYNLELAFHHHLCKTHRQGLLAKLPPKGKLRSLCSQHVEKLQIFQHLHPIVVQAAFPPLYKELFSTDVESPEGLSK
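Luciferase reporter read in Schneider cells carrying Gal4-RORγ (mouse) and UAS-Photinus luciferase; cells given compound 1 h before 700 uM copper sulfate induction, then incubated 20 h at ambient temperature.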
Tau ThT inhib = inhibitors of human tau fibril formation, thioflavin T binding; P10636; Potency, µM (doses to about 57.4 µM), for inactives: at the top dose activity, negative = inhibition, actives largely listed as inhibitors; 2.1% of 270,000 active; recombinant tau K18 P301L, heparin-induced fibrillization, ThT fluorescence; AID 1460; also: nearly all actives have a fitted effect of over 55% in size
Target sequence (P10636 561-689 P618L limits assumed): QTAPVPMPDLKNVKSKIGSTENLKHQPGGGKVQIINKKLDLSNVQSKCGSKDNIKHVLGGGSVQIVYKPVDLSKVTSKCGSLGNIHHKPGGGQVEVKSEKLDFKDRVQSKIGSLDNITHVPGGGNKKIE
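ThT emission at 510 nm, taken 1 hr after adding 30 uM dye, quantifies aggregates formed when 20 uM heparin acts on human tau K18 P301L for 6 hr at 37 C.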
Tau fluor cs = counter-screen for tau fibril formation inhibitors | tau K18 P301L (four-repeat tau fragment) Alexa594 fluorescence, heparin fibrillization | Potency, µM (top dose mostly 57.7 µM), for inactives: at the highest dose activity change, negative = decrease | 0.93% of 280,000 active | AID 1463; also: nearly all actives have a fitted effect of over 55% in size
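Human K18 P301L tau (15 uM unlabeled plus 0.24 uM Alexa 594-labeled, final) in 100 mM sodium acetate pH 7 was mixed with compound and 20 uM heparin and incubated 6 hr at 37 C.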
Tau fibril FP = blocks human tau fibril formation measured by polarization; 0.39% of 280,000 active; K18 P301L tau heparin fibrillization, Alexa594 FP, 6 h; Potency, µM (highest dose often 57.7 µM), for the others: top-dose activity, negative = inhibition, most hits filed as inhibitors; also: nearly all actives have a fitted effect of over 55% in size
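Human K18 P301L fragment (15 uM unlabeled plus 0.24 uM Alexa 594-labeled) in 100 mM sodium acetate pH 7 with compound, aggregation induced by 20 uM heparin for 6 hr at 37 C. ThT (30 uM) added for 1 hr, then Alexa 594 FP read.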
An asterisk follows results filed as active; ! = repeats disagree; [ ] = another dose, or the depositor's remark. Calls follow the shape of the dose curve; as a rule, active = well fitted curve in the direction sought with a large enough effect; inconclusive = small, poorly fitted or top-dose-only effect, or another doubt; inactive = no such curve, though single readings can be large; an effect the other way counts as inactive or inconclusive. % is scaled to controls: 0 for no effect and ±100 for the full control effect; potency is read from the fitted curve at half-maximal effect.

How did O=C(O)CC1OCC=C2CN3CCC45C6=CC(=O)C(=O)C([N+](=O)[O-])=C6NC4C1C2CC35 (configuration not stated) do in these assays?
VP16 counter: inconclusive; RORgamma inh: inconclusive; Tau ThT inhib: 7.1µM*; Tau fluor cs: inconclusive; Tau fibril FP: inconclusive

How did CCC(=O)C1=C(c2cccc([N+](=O)[O-])c2)N(C(=O)CC)n2c(nnc2C2CCCCC2)S1 do in these assays?
Tau ThT inhib: inconclusive; Tau fluor cs: -20%; Tau fibril FP: -6%

What do the screens show for `C[C@H]1CCC[C@H](O)CCCCCc2cc(O)cc(O)c2C(=O)O1`?
VP16 counter: inconclusive; RORgamma inh: inconclusive; Tau ThT inhib: -13%; Tau fluor cs: -20%; Tau fibril FP: inconclusive

What do the screens show for `O=C(COc1ccccc1)N1CCN(CCN2C(=O)c3cccc4cccc(c34)C2=O)CC1`?
VP16 counter: 1%; RORgamma inh: 12%; Tau ThT inhib: -7%; Tau fluor cs: -10%; Tau fibril FP: 7%

What do the screens show for `COC(=O)CCCc1[se]c2ccccc2c1I`?
VP16 counter: -3%; RORgamma inh: 42%; Tau ThT inhib: inconclusive; Tau fluor cs: -20%[81.3 µM]; Tau fibril FP: -4%[81.3 µM]

What do the screens show for `CCCCC/C=C\C/C=C\C/C=C\C/C=C\CCCC(=O)Nc1ccc(O)cc1`?
VP16 counter: -15%; RORgamma inh: -14%; Tau ThT inhib: inconclusive; Tau fluor cs: 14µM*[quencher]; Tau fibril FP: inconclusive

What do the screens show for `CCOP(=S)(OCC)Oc1ccc([N+](=O)[O-])cc1`?
VP16 counter: 3%; RORgamma inh: -3%

Results for O=C1C(Cl)=C(N2CCCCCC2)C(=O)N1c1ccccc1 ?
VP16 counter: 22%; RORgamma inh: 3%; Tau ThT inhib: 25µM*; Tau fluor cs: inconclusive; Tau fibril FP: inconclusive

How did O=C(N/N=C/c1c(O)n(CCC2=CCCCC2)c(=S)[nH]c1=O)c1ccccc1 do in these assays?
VP16 counter: inconclusive; RORgamma inh: 5µM*; Tau ThT inhib: 25µM*; Tau fluor cs: inconclusive; Tau fibril FP: inconclusive

Results for O=C1C=CC(=O)C(Cl)=C1 ?
VP16 counter: inconclusive; RORgamma inh: 11µM*; Tau ThT inhib: 11µM*; Tau fluor cs: inconclusive; Tau fibril FP: 16µM*

What do the screens show for `O=c1[nH]c(=O)n(-c2ccc(Cl)cc2)c(O)c1C=Nc1ccc(S(=O)(=O)Nc2nccs2)cc1`?
VP16 counter: -15%; RORgamma inh: 3%; Tau ThT inhib: -17%; Tau fluor cs: 4%; Tau fibril FP: 2%

Results for NC(Cc1ccc(N(CCCl)CCCl)cc1)C(=O)O (configuration not stated) ?
VP16 counter: 6%; RORgamma inh: 1%; Tau ThT inhib: 28µM*; Tau fluor cs: inconclusive; Tau fibril FP: inconclusive

Results for CC1(C)[C@H](C(=O)O[C@H](C#N)c2cccc(Oc3ccccc3)c2)[C@@H]1C=C(Br)Br ?
VP16 counter: 5%; RORgamma inh: 9%

What do the screens show for `Cc1ccsc1/C=C1\C(=O)NC(=S)N(C)C1=O`?
VP16 counter: 22µM*; RORgamma inh: inconclusive

Results for CC1(C)N(O)C2CCCCC2N1O (configuration not stated) ?
VP16 counter: inconclusive; RORgamma inh: 16µM*; Tau ThT inhib: -3%; Tau fluor cs: 6%; Tau fibril FP: -9%

Results for COc1cc2c(cc1OC)C1C(=O)c3c(cc4c(c3O)C=CC(C)(C)O4)OC1CO2 (configuration not stated) ?
VP16 counter: 1µM*; RORgamma inh: 2.8µM*; Tau ThT inhib: -17%; Tau fluor cs: -26%; Tau fibril FP: 0%

What do the screens show for `O=C(Nc1ccc(Cl)c(C(F)(F)F)c1)NC1CC2CCCC(C1)N2Cc1ccccc1` (configuration not stated)?
VP16 counter: inconclusive; RORgamma inh: inconclusive; Tau ThT inhib: -12%; Tau fluor cs: inconclusive; Tau fibril FP: 28µM*

What do the screens show for `CN(C)c1ccc(/C=C/C=C2/C(=O)NC(=O)N(c3ccccc3)C2=O)cc1`?
VP16 counter: -4%; RORgamma inh: inconclusive; Tau ThT inhib: 4µM*; Tau fluor cs: inconclusive; Tau fibril FP: inconclusive

What do the screens show for `CCC(=NCc1ccc(F)cc1)c1c(O)n(C)c(=O)n(C)c1=O`?
VP16 counter: 22µM*; RORgamma inh: 24%; Tau ThT inhib: -3%; Tau fluor cs: -1%; Tau fibril FP: 2%

What do the screens show for `Cc1cccc(-n2c(C)nc3ccccc3c2=O)n1`?
VP16 counter: 1%; RORgamma inh: 16%; Tau ThT inhib: -4%; Tau fluor cs: -3%; Tau fibril FP: 5%

What do the screens show for `C/C(=N\N1CCCCC1c1cccnc1)c1c(O)n(C2CCCCC2)c(=S)[nH]c1=O` (configuration not stated)?
VP16 counter: 4µM*; RORgamma inh: 3.2µM*; Tau ThT inhib: -12%; Tau fluor cs: -4%; Tau fibril FP: 2%

How did O=C(Nc1ccc2nc(SCC(=O)N3CCCc4ccccc43)sc2c1)c1cccc(F)c1 do in these assays?
Tau ThT inhib: 1%; Tau fluor cs: inconclusive; Tau fibril FP: inconclusive

What do the screens show for `[Cl-].[Cl-].[Hg+2]`?
VP16 counter: 18µM*; RORgamma inh: inconclusive

What do the screens show for `Nc1nc(/C(=C/CC(=O)O)C(=O)NC2C(=O)N3C(C(=O)O)=CCSC23)cs1` (configuration not stated)?
VP16 counter: 2%; RORgamma inh: 9%; Tau ThT inhib: -22%; Tau fluor cs: -18%; Tau fibril FP: inconclusive

Results for CCCOCCN(C(=O)CCl)c1c(CC)cccc1CC ?
VP16 counter: 3%; RORgamma inh: -13%

How did O=C(O)c1ccccc1S do in these assays?
VP16 counter: 3%; RORgamma inh: 9%; Tau ThT inhib: inconclusive; Tau fluor cs: -12%; Tau fibril FP: -14%

Results for CCCSC(=O)Cl ?
VP16 counter: 3%; RORgamma inh: 15%

How did ClC(Br)Br do in these assays?
VP16 counter: 2%; RORgamma inh: 2%

Results for O=C(Nc1ccc(Cl)c(C(F)(F)F)c1)C1CCCN(S(=O)(=O)c2cccc3cccnc23)C1 (configuration not stated) ?
Tau ThT inhib: -1%; Tau fluor cs: inconclusive; Tau fibril FP: -19%

How did CCN1C(=O)c2ccccc2Sc2ccc(NC(=O)c3ccc(C)c(F)c3)cc21 do in these assays?
Tau ThT inhib: 5%; Tau fluor cs: -19%; Tau fibril FP: inconclusive

How did CC(Cc1ccc(C(C)(C)C)cc1)CN1CCCCC1 (configuration not stated) do in these assays?
VP16 counter: -2%; RORgamma inh: -7%

How did COc1ccc(OC)c(N2C(=O)/C(=C/c3ccco3)C(=O)NC2=S)c1 do in these assays?
VP16 counter: -13%; RORgamma inh: -18%

How did O=C1NC(=O)N(CCc2ccc(F)cc2)C(=O)/C1=C\C=C\c1ccccc1 do in these assays?
VP16 counter: -5%; RORgamma inh: -3%; Tau ThT inhib: 28µM*; Tau fluor cs: -19%; Tau fibril FP: inconclusive
